In PubChem BioAssay (NCATS) one finds Potency data, which are given here for 23 compounds.

Each structure is given as a SMILES string. Results filed as inconclusive are left out. The source made the active and inactive calls. The call rests on the fitted dose curve; in most records, active means well fitted curve in the direction sought with a large enough effect; inconclusive means small, poorly fitted or top-dose-only effect, or another doubt; inactive means no such curve, though single readings can be large; an effect the other way counts as inactive or inconclusive.

A short description of assay [1]: Quantitative High-Throughput drug screen in 47 multiple myeloma cell lines against the NCATS MIPE library collection: KMS27_JCRB cell viability assay (AID 1918970). Further: nearly all actives have a fitted effect of over 30% in size. The conditions noted are these: KMS27 myeloma cells, CellTiter-Glo ATP viability, 48 h; viability (% of DMSO): at 45.8 µM (top of the series). Put shortly: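 ATP-based viability (CellTiter-Glo luminescence) is measured in cells treated 48 h with approved and investigational drugs at 37 °C. Controls are DMSO-only wells for full viability and media-only wells for none.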
For orientation: ATP-based viability assays read luminescence as a measure of living cells.

Assay [2] in a line: Quantitative High-Throughput drug screen in 47 multiple myeloma cell lines against the NCATS MIPE library collection: KMS12BM_JCRB cell viability assay (AID 1918971). Further: nearly all actives have a fitted effect of over 35% in size. A digest of the protocol: (§1)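 Luminescent ATP measurement with CellTiter-Glo gives viability, scaled between DMSO-only wells (100%) and media-only wells (0%). Cells, 500 per well, faced library compounds for 48 hours at 37C.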

Assay [3] is described as follows: Quantitative High-Throughput drug screen in 47 multiple myeloma cell lines against the NCATS MIPE library collection: KMS12PE_JCRB cell viability assay (AID 1918972). Further: nearly all actives have a fitted effect of over 30% in size. A digest of the protocol: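 Steps: seed 500 cells per well; pin-transfer MIPE 4.0 library; incubate 48 h at 37C, 5% CO2, humidified; add CellTiter-Glo, 5 min room temperature; read luminescence.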

The nature of assay [4]: Quantitative High-Throughput drug screen in 47 multiple myeloma cell lines against the NCATS MIPE library collection: KMS26_JCRB cell viability assay (AID 1918975). Further: nearly all actives have a fitted effect of over 45% in size. Put shortly:
as §1

Assay [5] can be described thus: Quantitative High-Throughput drug screen in 47 multiple myeloma cell lines against the NCATS MIPE library collection: MMM1_PLB cell viability assay (AID 1918976). Further: nearly all actives have a fitted effect of over 35% in size. Put shortly:
(§2)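 Inhibition of viability over 48 h was scored by ATP content (CellTiter-Glo) in 500-cell wells. Zero and full viability were defined by media-only and DMSO-only wells.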

The nature of assay [6]: Quantitative High-Throughput drug screen in 47 multiple myeloma cell lines against the NCATS MIPE library collection: NCIH929_DSMZ cell viability assay (AID 1918978). Further: nearly all actives have a fitted effect of over 35% in size. A digest of the protocol:
as §2

Assay [7] in a line: Quantitative High-Throughput drug screen in 47 multiple myeloma cell lines against the NCATS MIPE library collection: MOLP8_DSMZ cell viability assay (AID 1918977). Further: nearly all actives have a fitted effect of over 45% in size. A digest of the protocol:
as §2

Assay [8] can be described thus: Quantitative High-Throughput drug screen in 47 multiple myeloma cell lines against the NCATS MIPE library collection: KMS20_JCRB cell viability assay (AID 1918973). Further: nearly all actives have a fitted effect of over 45% in size. A digest of the protocol: (§3)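 Primary qHTS used for cherry-picking: cells at 500/well, library compounds for 48 h (37C, 5% CO2), luminescent ATP assay.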
Assay [9] is described as follows: Quantitative High-Throughput drug screen in 47 multiple myeloma cell lines against the NCATS MIPE library collection: KMS21BM_JCRB cell viability assay (AID 1918974). The conditions noted are these: ATP luminescence, 48 h; viability: at 45.8 µM (top of the series). A digest of the protocol: as §3
Assay [10] in a line: Quantitative High-Throughput drug screen in 47 multiple myeloma cell lines against the NCATS MIPE library collection: Karpas25_ECACC cell viability assay (AID 1918968; further: nearly all actives have a fitted effect of over 35% in size). Put shortly: as §3
Potency means the concentration at half of the fitted maximal effect.

In the case of `CCCCCCCCCCCCCCCC(=O)O[C@H]1[C@@H](O)[C@@H](O)[C@@H]([C@H](NC(=O)[C@@H]2C[C@@H](CCC)CN2C)[C@H](C)Cl)O[C@@H]1SC`, the Potency is 7430 nM (active) in assay [1], 4690 nM (active) in assay [2], 4180 nM (active) in assay [5] and 2960 nM (active) in [6]. Besides, the Potency entry in assay [3] and in [4] was “inactive” in each case.
As for `CON(C)C(=O)N1N=C(c2cc(F)ccc2F)S[C@]1(CCCN)c1ccccc1`, the Potency in [1] and in assay [3] was 1 nM (active) each time. Further, the Potency result in [2], in assay [4], in assay [7] and in assay [6] was “inactive” in each case.
`CC[C@H](CC#N)OC(=O)N[C@@H](C)c1cccc(NC(=O)Nc2ccc(-c3cnco3)c(OC)c2)c1`: the Potency in assay [1] is 14800 nM (active); in [2] it was 1480 nM (active); in [3] it was 14800 nM (active); in assay [4], 20900 nM (active).
Consider `CSc1cccc(Nc2ncc3cc(-c4c(Cl)cccc4Cl)c(=O)n(C)c3n2)c1`, for which the Potency in [1] was 66.2 nM (active); in [2], 1320 nM (active); in assay [3], 59 nM (active); in [8], 10.5 nM (active); in assay [9], 20.9 nM (active); in [4], 9350 nM (active). For the same compound, the Potency in assay [7] is 833 nM (active); in assay [6], 13200 nM (active).
For `CN1CC(=O)N2C(Cc3c([nH]c4ccccc34)[C@H]2c2ccc3c(c2)OCO3)C1=O` (some centres undefined), the Potency result in assay [1], in assay [3], in assay [7] and in assay [6] was “inactive” throughout. In addition, the Potency in assay [2] was 1320 nM (active).
As to `CN(C)CCN(C)C(=O)c1ccc(NC(=O)Nc2ccc(-c3nc(N4CCOCC4)c4ccn(CC(F)(F)F)c4n3)cc2)cc1`, the Potency is 1 nM (active) in assay [1]; 209 nM (active) in [2]; 132 nM (active) in [3]; 41.8 nM (active) in assay [8]; 52.6 nM (active) in assay [4]; 29.6 nM (active) in assay [5]. Further, the Potency in assay [7] was 6.6 nM (active); in [6], 8.3 nM (active).
In the case of `OC[C@H]1O[C@@H](OCCc2ccc(O)cc2)[C@H](O)[C@@H](O)[C@H]1O`, the Potency result in assay [1], in assay [2], in [3] and in [7] was “inactive” each time.
In the case of `CN1[C@H]2CC[C@H]1CC(OC(=O)c1c[nH]c3ccccc13)C2` (some centres undefined), the Potency entry in assay [1], in [2], in [3] and in [4] was “inactive” throughout. For the same compound, the Potency in [8] is 14800 nM (active); in assay [5], 1320 nM (active); in [7] it was 2350 nM (active); in assay [6], 18700 nM (active).
For the compound `CC1(C)OC2CC3C4CC(F)C5=CC(=O)C=CC5(C)C4C(O)CC3(C)[C@]2(C(=O)CO)O1` (some centres undefined), the values for the Potency in assay [10] and in assay [9] were 83.3 nM (active) and 8.3 nM (active), respectively. In addition, the Potency result in assay [8], in assay [4], in assay [5] and in assay [6] was “inactive” in each case.
As for `Cc1cc2nc3c(=O)[nH]c(=O)nc-3n(CC(O)C(O)C(O)CO)c2cc1C` (centres undefined), the Potency entry in [10], in assay [3] and in assay [7] was “inactive” each time.
For `C=C[C@@H]1CN2CCC1C[C@@H]2C(O)c1ccnc2ccc(OC)cc12` (some centres undefined), the Potency in [10] is 1660 nM (active); in [5] it was 11800 nM (active). For the same compound, the Potency entry in assay [3] and in assay [6] was “inactive” each time.
As for `Nc1nc(Cl)nc2c1ncn2[C@@H]1O[C@H](CO)[C@@H](O)[C@H]1F`, the Potency in [10] was 526 nM (active); in assay [3] it was 833 nM (active); in [5], 2090 nM (active); in assay [6] it was 33.2 nM (active).
As to `C=CC[N+]1([C@H]2C[C@H]3[C@@H]4CC[C@H]5C[C@H](O)[C@@H](N6CCOCC6)C[C@]5(C)[C@@H]4CC[C@]3(C)[C@H]2OC(C)=O)CCCC1`, the Potency entry in assay [1], in [2], in assay [3] and in assay [8] was “inactive” in each case.
Consider `CC[C@]1(O)C[C@H]2CN(CCC3=c4ccccc4=N[C]3[C@@](C(=O)OC)(c3cc4c(cc3OC)N(C)[C@H]3[C@@](O)(C(N)=O)[C@H](O)[C@]5(CC)C=CCN6CC[C@]43[C@@H]65)C2)C1`, for which the Potency in [1] is 296 nM (active); in [2], 4.7 nM (active); in assay [3], 132 nM (active); in [9] it was 93.5 nM (active); in assay [4], 66.2 nM (active); in assay [5] it was 132 nM (active). Moreover, the results for the Potency in [7] and in assay [6] were 148 nM (active) and 166 nM (active), respectively.
Consider `CCCCc1ccc(NS(=O)(=O)c2ccc(C)c(C(=O)N3CCN(c4cccc(C)c4C)CC3)c2)cc1`, for which the Potency entry in [1] was “inactive”. Further, the Potency in [2] was 20900 nM (active); in assay [4], 23500 nM (active); in assay [5], 18700 nM (active).
In the case of `CC(C)c1onc(-c2c(Cl)cccc2Cl)c1COc1ccc(C=Cc2cccc(C(=O)O)c2)c(Cl)c1`, the Potency result in [1], in assay [3] and in [7] was “inactive” throughout. The Potency in [5] is 20900 nM (active).
As for `N#Cc1ccc(Oc2ccc3c(c2)COB3O)cc1`, the Potency in [1] was 23500 nM (active); in assay [9], 3320 nM (active).
As for `N=C1SC(=Cc2ccc(-c3ccc4c(c3)C(=O)NC4=O)o2)C(=O)N1c1ccc(Br)cc1`, the Potency result in assay [1] was “inactive”. The Potency in assay [2] is 4180 nM (active); in assay [4], 4180 nM (active); in assay [5], 3320 nM (active); in assay [7] it was 3720 nM (active).
`COc1nc(C)cnc1NS(=O)(=O)c1cccnc1-c1ccc(-c2nnco2)cc1`: the Potency result in assay [1] and in assay [3] was “inactive” throughout. Besides, the Potency in [5] was 5260 nM (active).
For `Cc1cc2c(cc1C1(c3ccc(C(=O)O)cn3)CC1)C(C)(C)CCC2(C)C`, the Potency in assay [2] was 3320 nM (active); in assay [4], 14800 nM (active). Besides, in [3], the Potency entry is “inactive”.
Regarding `Cc1nc2c([nH]1)CCN(C(=O)c1ccc(NC(=O)c3ccccc3-c3ccccc3)cc1)c1ccccc1-2`, the Potency entry in assay [1], in assay [4] and in assay [7] was “inactive” in each case.
As for `Cn1cc(-c2ccc3nnc(Sc4ccc5ncccc5c4)n3n2)cn1`, the Potency entry in assay [1] was “inactive”. In addition, the Potency in [3] is 5260 nM (active); in [5], 16600 nM (active).
Turning to `CO[C@@H]1C(N(C)C(=O)c2ccccc2)C[C@H]2O[C@]1(C)n1c3ccccc3c3c4c(c5c6ccccc6n2c5c31)C(=O)NC4=O` (some centres undefined), the Potency entry in assay [2] was “inactive”. The Potency in [3] is 1660 nM (active); in assay [8], 3720 nM (active); in assay [4], 1320 nM (active).
